# Where “and” joins values, the source holds several entries; their conditions need not be identical. Equal entries are not always repeated. Compounds without any hit were thinned out: in the full panel of roughly 83,000, 20% have a hit.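 In brief: 96-well plates, 48 h treatment, single concentration, percent growth endpoint.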 A number with no mark means an inactive call. Calls of active or inactive are those of the source. Rule for the calls: active = growth percent below 10; inactive = the rest. Where a SMILES comes first, the peptide text is derived from it. Bridges are numbered along the chain shown (N, C = ends). [ ]: non-standard residue; d: D form. The star is where a group is joined. ξ: configuration not given here. ξNMePhe(4-NMe2) = CNC(Cc1ccc(N(C)C)cc1)C(=O)O; Picolinoyl(3-OH) = O=C(c1ncccc1O)*; ξPip(4-oxo) = O=C1CCNC(C(=O)O)C1; Phg = N[CH](C(=O)O)c1ccccc1; Abu = CC[CH](N)C(=O)O
# Tests used:
# Assay in all cases: NCI-60 one-dose screen, 48 h (100 = growth as untreated, 0 = no growth, -100 = all killed)
# SR leukemia = settings: 10 µM
# OVCAR-8 ovarian = settings: 10 µM
# OVCAR-5 ovarian = settings: 10 µM
# OVCAR-4 ovarian = settings: 10 µM
# SK-OV-3 ovarian = settings: 10 µM
# IGROV1 ovarian = settings: 10 µM
# OVCAR-3 ovarian = settings: 10 µM
# HS 578T breast = settings: 10 µM
# NCI/ADR-RES ovarian = settings: 10 µM
# T-47D breast = settings: 10 µM
# BT-549 breast = settings: 10 µM
# MDA-MB-435 melanoma = settings: 10 µM
# SW-620 colon = settings: 10 µM
# MCF7 breast = tested on: MCF7 breast
# HCT-116 colon = settings: 10 µM
# HCC-2998 colon = settings: 10 µM
# KM12 colon = settings: 10 µM
# RPMI-8226 leukemia = settings: 10 µM
SMILES,growth (SR leukemia),growth (OVCAR-8 ovarian) [%],growth (OVCAR-5 ovarian),growth (OVCAR-4 ovarian) [%],growth (SK-OV-3 ovarian),growth (IGROV1 ovarian) [%],growth (OVCAR-3 ovarian),growth (HS 578T breast),growth (NCI/ADR-RES ovarian),growth (T-47D breast) [%],growth (BT-549 breast),growth (MDA-MB-435 melanoma),growth (SW-620 colon) [%],growth (MCF7 breast; 10 µM unless noted) [%],growth (HCT-116 colon),growth (HCC-2998 colon) [%],growth (KM12 colon),growth (RPMI-8226 leukemia),growth (MCF7 breast; 10 µM) [%],growth (MCF7 breast; 100 µM)
N/N=C(/Cc1ccccc1)NNC(N)=S,99.2%,108,111%,101,106%,95.2,111%,106%,107%,91.6,75.7%,92.3%,111,89.2,86.3%,117,101%,,,
Nc1ccccc1C(=O)Nc1ccc(Cl)cc1Cl,50%,83.1,100%,87.5,99.2%,35.9,93.7%,87.4%,90.7%,88,99.2%,107%,85.9,65.5,59.9%,103,91%,,,
CCC1NC(=O)C(NC(=O)c2ncccc2O)C(C)OC(=O)C(c2ccccc2)NC(=O)C2CC(=O)CCN2C(=O)C(Cc2ccc(N(C)C)cc2)N(C)C(=O)C2CCCN2C1=O (stereo not given) (tested in a mixture with another compound) ({Picolinoyl(3-OH)}-T[Abu]P[ξNMePhe(4-NMe2)][ξPip(4-oxo)][Phg]; ester 1-C; configuration not given here),52.1%,,-21.3% (active),48.1,95.5%,64,63.1%,,179%,64.8,54.6%,57.1%,68.3,46.5,34.2%,,74.9%,34.1%,,
CO[C@H]1C[C@@H]2CC[C@@H](C)[C@@](O)(O2)C(=O)C(=O)N2CCCC[C@H]2C(=O)O[C@H]([C@H](C)C[C@@H]2CC[C@@H](O)[C@H](OC)C2)CC(=O)[C@H](C)C=C(C)[C@@H](O)[C@@H](OC)C(=O)[C@H](C)C[C@H](C)/C=C/C=C/C=C1C,23.7%,,-6.29% (active),33.3,45.1%,11.9,55.1%,,-10.4% (active),19.4,15.6%,49%,58,23.8,31.1%,146,60.9%,23.8%,,
NC(C(=O)O)C(O)c1ccco1 (stereo not given),112%,103,108%,114,107%,124,117%,107%,112%,98,109%,107%,102,95.2,111%,107,107%,,,
Nc1ccc(CC(=O)O)c(N)c1,95.2%,106,96.1%,98.6,93%,106,97.2%,96.7%,96.5%,117,105%,97.6%,100,99.3,103%,104,93.5%,,,
[O-][N+](=Nc1cccc(Cl)c1)c1cccc(Cl)c1,141%,114,88.3%,61.8,110%,76.4,111%,112%,99%,30.2,73.1%,102%,90.4,27.6,90.6%,63.1,91.9%,,,
CCOC(=O)c1coc(C(=O)OCC)c1C(=O)OCC,113%,118,114%,119,120%,112,111%,117%,119%,117,119%,108%,113,113,115%,108,106%,,,
Cc1nc2c(ccc3ccccc32)s1,91.3%,94.1,102%,108,107%,109,121%,106%,108%,102,109%,115%,107,99.2,103%,75.1,117%,,,
N#C/C(=C\c1cc(O)c(O)c(O)c1)C(N)=O,72.9%,,98.2%,45.7,110%,122,107%,110%,102%,110,,89.4%,116,100,92.8%,98.3,103%,19.6%,,
CC(=O)c1sc2c(c1OC(=O)c1ccc(Cl)cc1Cl)c(=O)n(-c1ccccc1)c(=S)n2-c1ccccc1,-10.4% (active),,-4.64% (active),,5.36% (active),,24.1%,-26.8% (active),7.59% (active),61.1,-24.4% (active),4.71% (active),14,,-0.425% (active),24.6,-0.943% (active),-43.1% (active),51.2,6.27% (active) and -47.6% (active)
CCOC(=O)C/C(C)=N\O,104%,109,106%,,103%,101,99.9%,101%,96.6%,98.3,97.1%,107%,101,101,103%,101,104%,,,
Cn1cnc2nc(Cl)nc(Cl)c21,27.9%,24.3,59.8%,42.4,61.2%,30.3,-27.8% (active),72.4%,27.1%,56.7,-28.5% (active),-20.5% (active),,16.7,3.41% (active),,-40.8% (active),,,
O=P(O)(O)OCC(O)CO (stereo not given),99.6%,109,101%,88.3,106%,,112%,106%,106%,100,102%,109%,107,95.6,102%,107,105%,,,
COc1ccc(C(C)C=O)cc1 (stereo not given),102%,109,117%,110,109%,116,108%,,104%,97.9,,113%,,95.9,101%,109,107%,,,
CC1=NN(c2ccccc2)C(=O)/C1=C\N1CC(=O)NC1=S,89.1%,102,119%,102,101%,106,111%,,103%,97.1,107%,105%,106,103,106%,108,103%,,,
c1ccc(/C(=N\N=C(/c2ccccc2)c2cccs2)c2cccs2)cc1,87.3%,95,98.5%,97.1,105%,105,99.7%,105%,102%,86.7,102%,103%,98,96,91.9%,101,97.1%,,,
CCCCCCCCCCC1CO1 (stereo not given),98.5%,109,111%,98.8,101%,111,111%,118%,110%,103,109%,112%,106,92.4,102%,102,109%,,,
CC(C)=NNc1ccc([N+](=O)[O-])cc1[N+](=O)[O-],90.6%,100,105%,96.5,92.9%,124,104%,90.5%,93.4%,64.9,90.9%,84.2%,85.7,93.7,82.5%,87,86.4%,,,

# Reference: PubChem BioAssay (NCI)
